Inconclusive results are not listed. A call without a number means that no potency is given here. Values without a mark were called inactive. Calls of active or inactive are those of the source. The call rests on the fitted dose curve.
Biological target: D(2) dopamine receptor (Homo sapiens) (UniProt P14416)
Assay: Dopamine D2 receptor (DRD2) small molecule agonists, cell-based qHTS assay (AID 1963594); further: nearly all actives have a fitted effect of over 35% in size
Conditions: HEK293-DRD2 cAMP HTRF, agonist mode, 30 min; series mostly up to 92.4 µM
Excerpt: National Center for Advancing Translational Sciences [NCATS]
Division of Preclinical Innovation [DPI]
U.S. Environmental Protection Agency [EPA]
National Institutes of Environmental Health Sciences [NIEHS]
National Toxicology Program [NTP]
U.S. Food and Drug Administration [FDA]
DRD2 is the D2 subtype of the dopamine receptor, which is coupled to Gi subtype of G protein-coupled receptor. This G protein-coupled receptor inhibits adenylyl cyclase activity. The DRD2-HEK293 cell line stably expressing D2 dopamine receptor can be used for screening agonists and antagonists of interactions between D2 and its ligands. The Hek293-DRD2 cAMP assay is based on HTRF technology. It measures changes of cAMP accumulation in response to Gi coupled GPCR activation or inhibition.
Tox21 Assay Protocol Summary:
DRD2-Hek293 cells were dispensed at 600 cells/3uL/well in 1536-well white plates using a Multidrop Dispenser. After the assay plates were incubated at a 37 C/5% CO2 incubator for 24 h, 1 uL of Ro20-1724 at final concentration of 0.1 mM was transferred to the assay plate by a Flying Reagent Dispenser. Following Ro20-1724 addition, 23 nL of compound dissolved in DMSO, positive controls or DMSO only was added to the assay plates via Wako pintool station. The assay plates were incubated at room temperature for 10 min. Next, 1 uL of NKH477 at 200nM was added into the plates. After the assay plates were incubated at room temperature for an additional 30 min, 2.5 ul/well of cAMP-d2 and 2.5 ul/well of anti-cAMP-cryptate were added respectively into the assay plates using a Flying Reagent Dispenser. The plates were incubated at room temperature for 1 h. The fluorescence intensity in the plates was measured at 340 nm excitation and 665 & 620 nm emission by an Envision plate reader.
Potency means the concentration at half of the fitted maximal effect.

Sequence of D(2) dopamine receptor (Homo sapiens) (P14416 whole entry, looked up): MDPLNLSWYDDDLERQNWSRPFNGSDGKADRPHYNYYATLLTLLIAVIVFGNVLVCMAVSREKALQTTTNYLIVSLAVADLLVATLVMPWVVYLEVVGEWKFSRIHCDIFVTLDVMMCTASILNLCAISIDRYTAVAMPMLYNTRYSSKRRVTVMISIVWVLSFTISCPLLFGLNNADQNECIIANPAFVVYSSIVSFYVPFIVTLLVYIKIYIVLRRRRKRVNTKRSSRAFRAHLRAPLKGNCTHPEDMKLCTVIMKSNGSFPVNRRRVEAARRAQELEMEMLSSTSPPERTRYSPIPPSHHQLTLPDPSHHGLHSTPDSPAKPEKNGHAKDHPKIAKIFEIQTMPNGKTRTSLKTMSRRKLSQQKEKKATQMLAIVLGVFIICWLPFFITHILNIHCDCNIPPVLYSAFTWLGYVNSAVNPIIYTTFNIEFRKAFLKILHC

Row | Compound | Potency | activation
1 | CC(CN(C)C)C(C)(O)Cc1ccc(Cl)cc1 (stereo not given) | inactive | –
2 | Cc1nc(-c2ccc(OCC(C)C)c(C#N)c2)sc1C(=O)O | inactive | –
3 | CCCCOc1cc(C(=O)OCCN(CC)CC)ccc1N | inactive | –
4 | CCCCCC(=O)OCC | inactive | –
5 | CNC(=O)c1c(I)c(NC(=O)CCCCC(=O)Nc2c(I)c(C(=O)O)c(I)c(C(=O)NC)c2I)c(I)c(C(=O)O)c1I | inactive | –
6 | CC(C)NCC(O)c1ccc(NS(C)(=O)=O)cc1 (stereo not given) | inactive | –
7 | CC1=C(C(=O)OC(C)C)C(c2cccc([N+](=O)[O-])c2)C(C(=O)OC2CN(C(c3ccccc3)c3ccccc3)C2)=C(N)N1 (stereo not given) | inactive | –
8 | CCCCCCCCOc1ccc(C(=O)O)cc1 | inactive | –
9 | CN1CCN(c2cc3c(cc2F)c(=O)c(C(=O)O)cn3-c2ccc(F)cc2)CC1 | inactive | –
10 | CCOC(=O)/C=C/C(=O)OCC | inactive | –
11 | Cn1nnc2c(C(N)=O)ncn2c1=O | inactive | –
12 | ICCc1ccccc1 | inactive | –
13 | OCC(O)[C@@H](O)[C@H](O)[C@H](O)CO[C@H]1O[C@H](CO)[C@@H](O)[C@H](O)[C@H]1O (stereo not given in full) | inactive | –
14 | CC(=O)OC1CCCCC1 | inactive | –
15 | COc1ccc(C(=O)N2CCN(CC(=O)N3CCOCC3)CC2)cc1 | inactive | –
16 | CC(C(=O)O)c1ccc(/C=C2\CCCCC2=O)cc1 (stereo not given) | inactive | –
17 | c1ccc([C@H]2CN3CCSC3=N2)cc1 | inactive | –
18 | OC(CCCN1CCCCC1)(c1ccccc1)c1ccccc1 | inactive | –
19 | CCCCCCCC1CCCC1=O (stereo not given) | inactive | –
20 | C[C@H]1C[C@H]2[C@@H]3CCC4=CC(=O)C=C[C@]4(C)[C@@]3(F)[C@@H](O)C[C@]2(C)[C@@]1(O)C(=O)COP(=O)(O)O | inactive | –

Row | Compound | Potency | activation
21 | Cc1cccc(CN2CCN(C(c3ccccc3)c3ccc(Cl)cc3)CC2)c1 (stereo not given) | inactive | –
22 | CCCC(C(=O)OCCN(CC)CC)(c1ccccc1)c1ccccc1 | inactive | –
23 | O=c1[nH]cnc2ccccc12 | inactive | –
24 | NC(Cc1ccc(Cl)cc1)C(=O)O (stereo not given) | – | 0.127% [at 0.349 µM]
25 | CCC(=O)CC(C)CC (stereo not given) | – | -3.53% [at 0.349 µM]
26 | CC1(C)S[C@@H]2[C@H](NC(=O)Cc3ccccc3)C(=O)N2[C@H]1C(=O)O (tested in a mixture with another compound) | inactive | –
27 | CC(C)C(=O)OCc1ccccc1 | inactive | –
28 | C=C(C)C(=O)OCC(C)(C)COC(=O)C(=C)C | inactive | –
29 | COc1ccc(Nc2ccc(OC)cc2)cc1 | inactive | –
30 | CCN[C@@H]1C[C@H](N)[C@@H](OC2OC(CN)=CCC2N)[C@H](O)[C@H]1O[C@H]1OC[C@](C)(O)[C@H](NC)[C@H]1O (stereo not given in full) | – | -8.99% [at 0.349 µM]
31 | CCn1cc(C(=O)O)c(=O)c2cnc(N3CCCC3)nc21 | – | 1.32% [at 8.39 µM]
32 | CC(N)C12CC3CC(CC(C3)C1)C2 (stereo not given) | inactive | –
33 | C/C=C\C/C=C/CCCCCCCCOC(C)=O | inactive | –
34 | CCCCCCCC/C=C\CCCCCCCCN | inactive | –
35 | CN=C(NC#N)NCCSCc1csc(N=C(N)N)n1 | 19.9 µM (active) | –
36 | CCCCCCCCCCCCCCCCCCOS(=O)(=O)O | inactive | –
37 | CN(C)CCCOc1nn(Cc2ccccc2)c2ccccc12 | inactive | –
38 | Cc1ncc([N+](=O)[O-])n1CC(C)O (stereo not given) | inactive | –
39 | C=C(C)C(=O)OCCN(CC)CC | inactive | –
40 | CC12CCC(CC1=O)C2(C)C (stereo not given) | inactive | –

Reference: PubChem BioAssay (Tox21)
